pKd: −log10 of the molar value.
Legend:
[1] = tested on: AAK1; details: concentration: 1 μM, replicates: in singlicate; n = 1
[2] = tested on: ABL1-nonphosphorylated; details: concentration: 1 μM, replicates: in singlicate; n = 1
[3] = tested on: ABL1-phosphorylated; details: concentration: 1 μM, replicates: in singlicate; n = 1
[4] = tested on: ABL2; details: concentration: 1 μM, replicates: in singlicate; n = 1
[5] = tested on: ACVR1B; details: concentration: 1 μM, replicates: in singlicate; n = 1
[6] = tested on: ACVR1; details: concentration: 1 μM, replicates: in singlicate; n = 1
[7] = tested on: ACVR2A; details: concentration: 1 μM, replicates: in singlicate; n = 1
[8] = tested on: ACVR2B; details: concentration: 1 μM, replicates: in singlicate; n = 1
[9] = tested on: ACVRL1; details: concentration: 1 μM, replicates: in singlicate; n = 1
[10] = tested on: T1, ADCK3; details: concentration: 1 μM, replicates: in singlicate; n = 1
T1 construct: gene CABC1

[11] = tested on: ADCK4; details: concentration: 1 μM, replicates: in singlicate; n = 1
[12] = tested on: AKT1; details: concentration: 1 μM, replicates: in singlicate; n = 1
[13] = tested on: AKT2; details: concentration: 1 μM, replicates: in singlicate; n = 1
[14] = tested on: AKT3; details: concentration: 1 μM, replicates: in singlicate; n = 1
[15] = tested on: ALK; details: concentration: 1 μM, replicates: in singlicate; n = 1
[16] = tested on: T2, YANK2
T2 construct: gene STK32B

[17] = tested on: T3, p38-beta
T3 construct: gene MAPK11

[18] = tested on: T4, YSK4
T4 construct: gene MAP3K19

[19] = tested on: T5, p38-alpha
T5 construct: gene MAPK14
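For %Inh in this document: KINOMEscan kinase panel screen.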
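For pKd in this document: kd values determined as follow-up on hits from a single-replicate KINOMEscan panel screen.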

Structure (SMILES) | %Inh [1] [%] | %Inh [2] [%] | %Inh [3] [%] | %Inh [4] [%] | %Inh [5] [%] | %Inh [6] [%] | %Inh [7] [%] | %Inh [8] [%] | %Inh [9] [%] | %Inh [10] [%] | %Inh [11] [%] | %Inh [12] [%] | %Inh [13] [%] | %Inh [14] [%] | %Inh [15] [%] | pKd [16] | pKd [17] | pKd [18] | pKd [19]
COc1ccc2cc(-c3nc(-c4ccccc4C(C)C)[nH]c3-c3ccncc3)ccc2c1 [SB-660566] | 20 | 0 | 3 | 8 | 74 | 17 | 0 | 0 | 34 | 5 | 17 | 0 | 41 | 0 | 38 |  |  |  | 
CNc1nc(-c2ccc3c(N)n[nH]c3c2)cc(N2C[C@@H](C(=O)Nc3ccccc3)CC[C@H]2C)n1 [GSK2298859] | 12 | 1 | 0 | 2 | 0 | 0 | 0 | 12 | 0 | 22 | 26 | 0 | 2 | 0 | 3 | 6.66 |  |  | 
CSc1ccc(-c2nc3n(c2-c2ccncc2)CCC3)cc1 [SKF-105561] | 0 | 16 | 0 | 12 | 4 | 5 | 0 | 2 | 21 | 0 | 0 | 6 | 0 | 6 | 8 |  |  |  | 
Cl.Cl.Cl.N#Cc1ccc(CCNc2nccc(-c3cccc(CN4CCNCC4)c3)n2)cc1 [GSK2137462] | 14 | 10 | 0 | 9 | 0 | 11 | 0 | 0 | 0 | 23 | 22 | 0 | 5 | 5 | 15 |  |  |  | 
COC(=O)c1cccc(NC(=O)NC2CCN(c3ccnc(Nc4ccc(F)cc4)n3)C2)c1 (centres unmarked) [GSK1379725] | 0 | 0 | 0 | 5 | 0 | 0 | 0 | 0 | 0 | 4 | 23 | 0 | 0 | 0 | 17 |  |  |  | 
CNC(=O)c1ccc(C)c(-n2c(C)cc(OCc3ccc(F)cc3F)c(Br)c2=O)c1 | 0 | 0 | 0 | 0 | 7 | 0 | 0 | 2 | 0 | 0 | 0 | 0 | 2 | 0 | 0 |  | 6.92 |  | 
O=C(Nc1n[nH]c2cc(-c3ccsc3)ccc12)C1CC1 [SB-732932] | 56 | 47 | 11 | 18 | 21 | 28 | 26 | 45 | 0 | 0 | 0 | 0 | 21 | 9 | 9 |  |  | 6.92 | 
CNCc1ccc2nc(NC(=O)c3ccc(C(C)(C)C)cc3)cn2c1 | 0 | 13 | 12 | 1 | 0 | 2 | 0 | 0 | 7 | 0 | 13 | 5 | 8 | 17 | 16 |  |  |  | < 5.00
Nc1cccc(-c2ccc3c(N)n[nH]c3c2)n1 [GSK2192730] | 56 | 10 | 0 | 0 | 0 | 0 | 0 | 9 | 0 | 1 | 0 | 0 | 0 | 0 | 21 |  |  | 6.89 | 
